# Measured values taken from PubChem BioAssay.
# A number with no mark means an inactive call. How the calls were made is not given here.
# Molecular target: Pantothenate synthetase (Mycobacterium tuberculosis (strain ATCC 25618 / H37Rv)) (UniProt P9WIL5)
# Assay: Coupled enzyme confirmation of inhibitors against recombinant Mtb PanC (AID 375);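 further: 0% = full reaction with vehicle and 100% = no enzyme background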
# Conditions: coupled enzyme assay; at 10 µM, active compounds read high
# Pantothenate synthetase (Mycobacterium tuberculosis (strain ATCC 25618 / H37Rv)), sequence (P9WIL5 whole entry, looked up): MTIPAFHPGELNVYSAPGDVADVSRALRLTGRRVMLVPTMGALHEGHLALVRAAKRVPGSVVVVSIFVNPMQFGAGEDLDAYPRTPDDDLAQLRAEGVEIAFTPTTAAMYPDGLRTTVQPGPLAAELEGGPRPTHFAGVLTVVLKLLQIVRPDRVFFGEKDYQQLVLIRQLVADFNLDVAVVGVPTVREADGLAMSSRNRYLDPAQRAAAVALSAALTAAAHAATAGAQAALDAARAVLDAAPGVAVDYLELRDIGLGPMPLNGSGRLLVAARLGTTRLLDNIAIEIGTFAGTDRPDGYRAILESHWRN
row,Structure (SMILES),inhibition [%]
1,O=c1oc2ccccc2c2nccnc12,0
2,COc1ccccc1OCCOCCn1cnc2ccccc2c1=O,0
3,COC(=O)[C@H](C)NC(=O)Nc1cc(OC)ccc1OC,0
4,COCCN(CCOC)S(=O)(=O)c1ccc(C(=O)Nc2nnc(C3CC3)o2)cc1,0
5,COCCNc1nc(C(C)(C)C)nc2c1nnn2Cc1ccccc1Cl,0
6,C(=N\n1cnnc1)/c1cccnc1,0
7,CSC1=C(C#N)C(C)CC(=O)N1 (configuration not stated),0
8,CCn1c(SCC(=O)Nc2nccs2)nnc1-c1ccncc1,4
9,Cc1nc2sc(C#N)c(N)c2c2c1CCCC2,2
10,O=C(NCc1ccco1)c1cccn2c(=O)c3sccc3nc12,4
11,ON1C2CCCCC2N(O)C1c1c(F)c(F)c(F)c(F)c1F (configuration not stated),7
12,CCOc1ccccc1N1CCN(C(=O)c2ccncc2)CC1,0
13,COC(=O)c1ccc2c(=O)n(NC(C)=O)c(=S)[nH]c2c1,0
14,CC(NC(=O)c1ccc(F)cc1)C(c1cccs1)N1CCN(C)CC1 (configuration not stated),3
15,Cc1nnc(NC(=O)CSc2cn(CCNC(=O)c3ccccc3)c3ccccc23)s1,0
16,CCN(CC)c1nc(N(CC)CC)[nH]c(=O)n1,0
17,c1ccc(OCCCn2nnc(-c3ccncc3)n2)cc1,3
18,C[N+](C)(C)CCCCCCCCCC[N+](C)(C)C,4
19,CC(=O)NC(=O)NC1CSCC1OC(C)=O (configuration not stated),4
20,COc1cccc(/C=N/n2cnnc2)c1OCc1ccccc1,0
21,Cc1nc2sccn2c(=O)c1CCN1CCC(=C(c2ccc(F)cc2)c2ccc(F)cc2)CC1,0
22,Cc1ccc(C(=O)CC2(O)C(=O)N(C)c3ccc(Br)cc32)c(C)c1 (configuration not stated),0
